Structures are written as SMILES. Compounds without any hit were thinned out: in the full panel of roughly 83,000, 20% have a hit.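 Growth was measured after 48 h exposure to one concentration of compound in 96-well plates. Values under 10 count as active.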 A number with no mark means an inactive call. Calls of active or inactive are those of the source.

Holding throughout (test): NCI-60 one-dose screen, 48 h (100 = growth as untreated, 0 = no growth, -100 = all killed)
Holding throughout (conditions): 10 µM unless noted

In test [1] the test system is DU-145 prostate.
Test [2] deals with K-562 leukemia.
Test [3] has as its system MALME-3M melanoma.
The test system of test [4] is MDA-MB-231 breast.
Test [5] concerns RXF 393 renal.
Test [6] has as its system SF-268 CNS.
Test [7] deals with SF-295 CNS.
Test [8] concerns SF-539 CNS.
Test [9] has as its system UACC-257 melanoma.
In test [10] the test system is M14 melanoma.
Test [11] relates to HCT-15 colon.
The subject of test [12] is HT29 colon.
Test [13] has as its system SNB-75 CNS.
Test [14] deals with SNB-19 CNS.
Test [15] relates to U251 CNS.
The test system of test [16] is PC-3 prostate.
The subject of test [17] is SK-MEL-5 melanoma.
In test [18] the test system is UACC-62 melanoma.
Test [19] has as its system LOX IMVI melanoma.
Test [20] has as its system SK-MEL-28 melanoma.

As to `CCN(CC)CCN1C(=O)c2c(c(C)c3c(oc4ccc(OC)cc43)c2C)C1=O`, the growth was 94.1% in test [1]; 90.5% in [2]; 91.9% in test [3]; 96.3% in test [4]; 82.2% in [5]; 94.9% in test [6]. Further, the growth was 105% in test [7]; 94.1% in [8]; 101% in [9]; 103% in test [10]; 90% in test [11]; 87.5% in test [12]. Besides, the growth was 116% in [13]; 88% in test [14]; 87.3% in test [15]; 90.7% in test [16]; 82.7% in [17]; 97% in test [18]. Also, the growth in test [19] was 93.3%; in test [20], 91.6%.

For the compound `CC(=C(c1ccc(OCCN2CCCCC2)cc1)c1ccc(OCCN2CCCCC2)cc1)c1ccc(Cl)cc1`, the growth was -92.8% (active) in test [1]; -65.7% (active) in test [2]; -84.3% (active) in test [3]; -85.1% (active) in test [4]; -78.8% (active) in [5]; -77.2% (active) in test [6]. Besides, the growth in test [7] was -92.1% (active); in test [8], -94.9% (active); in test [9], -82.1% (active); in [10], -81.9% (active); in test [11], -88.3% (active); in [12], -86.3% (active). Also, the growth was -97.3% (active) in test [13]; -91.2% (active) in test [14]; -90.7% (active) in test [15]; -82.4% (active) in [16]; -96.9% (active) in test [17]; -76.9% (active) in test [18]. Further, the growth in test [19] was -94.5% (active); in test [20], -96.1% (active).

As for `OCCNCCNC(Cc1ccc(Cl)cc1)c1ccccc1` (stereo not given), the growth in test [1] was 99.7%; in test [2] it was 88.5%; in test [3] it was 107%; in test [4], 75.7%; in test [5], 84.5%; in test [6] it was 88.8%. The growth in [7] is 92.2%; in test [8], 72.9%; in [9] it was 104%; in test [10] it was 90.5%; in test [11], 93.3%; in test [12], 59.9%. Besides, the growth in test [13] is 72.8%; in test [14], 96.9%; in test [15], 94.2%; in test [16], 55.3%; in [17] it was 95.2%; in test [18] it was 59.7%. Also, the growth was 83.8% in test [19] and 81.5% in test [20].

As for `Cc1ccc(-c2nc(SCc3nc4cc(Cl)c(Cl)cc4[nH]3)[nH]c(=O)c2C#N)cc1`, the growth in test [1] is 91.6%; in test [2] it was 93.4%; in [3], 95.6%; in test [4] it was 97.9%; in [5], 108%; in [6] it was 91.6%. In addition, the growth in [7] is 104%; in test [8] it was 97.5%; in [9], 91.3%; in test [10] it was 91.2%; in test [11] it was 104%; in test [12], 95.7%. Moreover, the growth is 87.2% in test [13]; 106% in test [14]; 98.7% in test [15]; 94% in test [16]; 104% in [17]; 99.5% in [18]. Also, the figures for the growth in [19] and in test [20] were 102% and 111%, respectively.

In the case of `N#Cc1cncc(-c2ccc3ncnc(Nc4cccc(Cl)c4)c3c2)c1`, the growth in [1] was 63.4%; in test [2] it was 87%; in test [3], 76.8%; in test [4] it was 66.6%; in test [5], 45.9%; in [6] it was 68.5%. Moreover, the growth in test [7] was 76%; in test [8], 78%; in [9], 72.6%; in test [10], 83.8%; in test [11] it was 77.9%; in [12], 66.8%. The growth was 65.5% in test [13]; 63.3% in test [14]; 62.1% in test [15]; 63.5% in test [16]; 75.4% in [17]; 81.7% in [18]. Besides, the growth was 91.1% in test [19] and 81.8% in test [20].

On to `C/C(Cc1ccc(Cl)cc1)=C(\c1ccc(OCCCN(C)C)cc1)c1ccc(OC(=O)Cc2ccccc2)cc1`, for which the growth in test [1] is 106%; in test [2], 91.8%; in test [3] it was 111%; in test [4] it was 108%; in test [5], 109%; in test [6], 97.6%. In addition, the growth was 100% in test [7]; 105% in test [8]; 103% in test [9]; 109% in test [10]; 103% in [11]; 78.8% in test [12]. Moreover, the growth in test [13] is 92.8%; in test [14], 105%; in [15], 112%; in test [16] it was 96.5%; in [17] it was 102%; in test [18], 105%. The growth was 99.2% in test [19] and 103% in test [20].

Consider `COc1ccc(C(=O)N2c3ccccc3Sc3ccccc32)c(C(F)(F)F)c1`, for which the growth in test [1] is 14.2%; in test [2], -7.9% (active); in [3], 59.7%; in test [4], 23.9%; in test [5], 15.4%; in test [6], 35.2%. The growth in [7] is 5.14% (active); in [8], -10.1% (active); in test [9], 61.5%; in [10], 2.2% (active); in test [11], 18%; in test [12] it was 3.4% (active). Also, the growth in test [13] was 29.3%; in test [14], 30.8%; in [15] it was 19%; in [16] it was 15.5%; in test [17] it was 5.29% (active); in test [18], 31.6%. Besides, the growth was 16.7% in test [19] and 52% in test [20].

In the case of `Cn1ccc(=O)nc1`, the growth was 8.53% (active) in test [1]; 91.9% in test [2]; 111% in [3]; 91.9% in [4]; 92.6% in test [5]; 86.1% in test [6]. Besides, the growth in test [7] was 82.9%; in test [8], 99.9%; in test [9], 88.3%; in test [10], 102%; in test [11] it was 24.1%; in [12], 20.6%. The growth was 104% in test [13]; 84.6% in test [14]; 77.8% in test [15]; 69.6% in [16]; 99.3% in [17]; 74.8% in test [18]. For the same compound, the results for the growth in test [19] and in [20] were 76.8% and 109%, respectively.

As to `CCCCNc1cc(-c2cn[nH]c2-c2cc(C)cc(OC)c2)nc(-c2cccnc2)n1`, the growth was 93.6% in test [1]; 80.1% in [2]; 100% in [3]; 69.8% in test [4]; 71.9% in test [5]; 98.4% in test [6]. Besides, the growth in [7] was 91.5%; in test [8], 81.7%; in test [9], 110%; in [10] it was 98.7%; in test [11], 82.7%; in test [12], 95.1%. Also, the growth in [13] was 76.2%; in test [14] it was 95.6%; in test [15], 87.3%; in [16], 80.9%; in test [17], 77.4%; in test [18] it was 80.2%. In addition, the figures for the growth in test [19] and in test [20] were 91.2% and 96.4%, respectively.

`O=C1Nc2ccccc2/C1=C\c1c[nH]c2ccc(Br)cc12`: the growth in [1] was 89.7%; in test [2], 74.2%; in test [3], 89.8%; in test [4] it was 67%; in [5], 25.4%; in [6] it was 62.2%. Also, the growth is 109% in [7]; 83.1% in test [8]; 80.1% in test [9]; 84.5% in test [10]; 48.7% in test [11]; 86.7% in [12]. For the same compound, the growth is 56.1% in [13]; 88.6% in [14]; 85% in [15]; 70.8% in [16]; 35.4% in test [17]; 80.1% in test [18]. Further, the growth in [19] is 50.6%; in test [20], 72.7%.

Regarding `C[n+]1ccc(CCc2c[nH]c3ccccc23)cc1`, the growth is 111% in [1]; 102% in test [2]; 76.1% in test [3]; 92.7% in test [4]; 118% in test [5]; 94.4% in test [6]. In addition, the growth in test [7] is 94.5%; in test [8], 95.7%; in test [9], 104%; in test [10] it was 95.1%; in test [11], 99.7%; in [12], 88.8%. For the same compound, the growth in test [13] is 74.6%; in [14], 102%; in test [15], 95.2%; in [16], 84%; in [17], 104%; in [18], 101%. The results for the growth in [19] and in test [20] were 94.6% and 100%, respectively.

Consider `CCCCC#Cc1c(I)n(C)c(=O)[nH]c1=O`, for which the growth in [1] is 20.8%; in test [2], -43.7% (active); in test [3], -85.4% (active); in test [4], -67.7% (active); in test [5] it was -81.7% (active); in [6], 26.5%. The growth was 92.3% in [7]; 66.7% in [8]; -48.4% (active) in test [9]; -7.41% (active) in test [10]; -92.5% (active) in test [11]; -75.3% (active) in test [12]. Besides, the growth was 82.6% in test [13]; 99.7% in test [14]; 2.73% (active) in [15]; 60.2% in test [16]; 62.5% in test [17]; -13.5% (active) in test [18]. For the same compound, the figures for the growth in [19] and in test [20] were -63.7% (active) and -85.6% (active), respectively.

Turning to `Fc1cccc(-c2ccc3c(c2)C2(CCNCC2)CN3)c1`, the growth in test [1] is 105%; in test [2], 92.6%; in [3] it was 109%; in test [4], 91.2%; in test [5], 121%; in test [6], 98.8%. Further, the growth in test [7] is 95.4%; in [8] it was 98.8%; in test [9], 126%; in test [10] it was 109%; in test [11], 94.9%; in test [12], 93.1%. Besides, the growth in test [13] is 92%; in test [14], 112%; in test [15], 107%; in test [16] it was 98.1%; in test [17], 97.4%; in [18], 87.4%. In addition, the growth is 92.2% in test [19] and 116% in test [20].

As to `C=C1C(=O)O[C@H]2[C@H]1CC/C(Cn1cc(CCC)nn1)=C\CC[C@@]1(C)O[C@@H]21`, the growth was 28.7% in test [1]; 4.94% (active) in test [2]; 4.68% (active) in test [3]; 12.2% in test [4]; -70.2% (active) in test [5]; 67.9% in test [6]. Besides, the growth was 71.6% in test [7]; -25% (active) in test [8]; 19.1% in test [9]; 12.1% in [10]; -1.47% (active) in test [11]; -9.05% (active) in [12]. The growth in [13] is 75.8%; in [14], 73.3%; in test [15] it was 73.7%; in test [16], 64.4%; in test [17] it was 53.1%; in test [18] it was 4.67% (active). Further, the figures for the growth in test [19] and in [20] were -29.3% (active) and 7.96% (active), respectively.

For the compound `O=C(NNC(=O)c1ccc(NC(=O)c2ccccn2)cc1)Nc1ccc2ccccc2c1`, the growth in test [1] is 110%; in test [2] it was 106%; in test [3], 123%; in [4], 115%; in test [5], 116%; in test [6], 101%. Further, the growth in [7] is 103%; in test [8] it was 69%; in test [9], 120%; in test [10] it was 115%; in test [11], 105%; in test [12] it was 109%. In addition, the growth in test [13] was 109%; in [14], 91.8%; in [15], 101%; in test [16], 107%; in test [17], 102%; in [18], 108%. For the same compound, the growth in [19] is 115%; in test [20], 110%.
